Holding throughout (type): functional
Assay [1] relates to Plasmodium falciparum. The assay is described as follows: GSK_TCMDC: Inhibition of Plasmodium falciparum 3D7 in whole red blood cells, using parasite LDH activity as an index of growth. Test compounds present at 2uM.
Assay [2] relates to Plasmodium falciparum. Kind of assay: GSK_TCMDC: Inhibition of Plasmodium falciparum Dd2 in whole red blood cells, using parasite LDH activity as an index of growth. Test compounds present at 2uM.
For the next assay, the system named is HepG2. The assay is described as follows: GSK_TCMDC: Percent inhibition of human HepG2 cell line. Test compounds present at 10uM.

30 compounds from ChEMBL document CHEMBL1157539, “Thousands of chemical starting points for antimalarial lead identification” (Nature, 2010) can be followed below.

As a reminder, the Inhibition is how much of the control response was suppressed. Low readings indicate a response near the control, high ones a response far below the control. As to `Cc1ccc2c(c1[N+](=O)[O-])N=NCC2Oc1ccccc1` (stereo not given), the Inhibition with Plasmodium falciparum [1] is listed as 91%; in the assay with Plasmodium falciparum [2], 19%; in the assay with HepG2, 16%.

For `CC(C)(CNCc1ccc(OC(F)(F)F)cc1)c1nc(-c2ccc(Cl)c(O)c2)c(-c2ccncc2)[nH]1.Cl`, the Inhibition in the assay with Plasmodium falciparum [1] came out at 100%; with Plasmodium falciparum [2], 99%; in the assay with HepG2, 38%.

With `COc1ccc(Cl)cc1N1CCN(CCCNC(=O)c2ccc(-c3nc4cc(Cl)c(F)cc4[nH]3)s2)CC1`, the Inhibition in the assay with Plasmodium falciparum [1] is 100%; with Plasmodium falciparum [2] it was 98%; in the assay on HepG2, 12%.

Turning to `Cc1cc(N[C@@H](CC(C)C)C(=O)Nc2ccccc2)nc(NCC2CCCCC2)n1.O=C(O)C(F)(F)F`, the Inhibition in the assay with Plasmodium falciparum [1] was 100%; with Plasmodium falciparum [2], 95%; in the assay on HepG2, 8%.

As for `CC(=O)O.CCC[C@@H]([C@@H](CC1CCCCC1)C(=O)N[C@H](C(=O)Nc1nccc(N)n1)C(C)(C)C)N(O)C=O`, the Inhibition in the assay on Plasmodium falciparum [1] came to 96%; in the assay with Plasmodium falciparum [2] it was 82%; with HepG2, 25%.

Consider `CCc1c(C)nc(-n2nc(C)cc2NC(=O)CCc2ccccc2)[nH]c1=O`, for which the Inhibition is reported as 97% in the assay on Plasmodium falciparum [1], 97% in the assay with Plasmodium falciparum [2] and 48% with HepG2.

In the case of `Cc1cc(OCCCN2CCC(NS(=O)(=O)c3ccc(Cl)c(Cl)c3)C2)c2ccccc2n1` (stereo not given), the Inhibition with Plasmodium falciparum [1] turned out to be 87%; in the assay on Plasmodium falciparum [2], 37%; in the assay on HepG2 it was 28%.

Consider `O=C(Nc1ccc(Oc2ccccc2)cc1)N1CCC(CCN2CCC(c3c[nH]c4ccccc34)CC2)CC1`, for which the values for the Inhibition in the assay with Plasmodium falciparum [1], in the assay on Plasmodium falciparum [2] and with HepG2 were 100%, 36% and 42%, respectively.

In the case of `CC(=O)Nc1cccc(C(=O)Nc2cccc(-c3ccc(-c4nc5cccc(C)c5[nH]4)cc3)c2)c1`, the results for the Inhibition in the assay on Plasmodium falciparum [1], in the assay with Plasmodium falciparum [2] and in the assay with HepG2 were 95%, 12% and 29%, respectively.

For `CCCCN(C)CC#Cc1ccc(-c2ccc3[nH]c(C)c(Br)c(=O)c3c2)cn1`, the Inhibition with Plasmodium falciparum [1] is reported as 98%; in the assay with Plasmodium falciparum [2], 93%; in the assay on HepG2 it was 3%.

In the case of `CN1CCCC(CN2CCN(Cc3cccc(-c4ccc(-c5nc6cc(F)ccc6[nH]5)cc4)c3)CC2)C1.O=C(O)C(F)(F)F` (stereo not given), the Inhibition was determined as 100% with Plasmodium falciparum [1], 100% in the assay on Plasmodium falciparum [2] and 78% in the assay on HepG2.

As for `CC[C@H](C)CNC(=O)c1cncc(-c2ccc(CN(C)C3CCN(C)CC3)cc2)c1.O=C(O)C(F)(F)F`, the Inhibition in the assay on Plasmodium falciparum [1] came out at 100%; in the assay on Plasmodium falciparum [2], 97%; in the assay with HepG2 it was 0%.

With `O=C(Nc1ccc(-c2cccc(-c3nc4cc(F)ccc4[nH]3)c2)cc1)c1ccncc1`, the Inhibition is recorded as 96% in the assay with Plasmodium falciparum [1], 18% in the assay with Plasmodium falciparum [2] and 58% with HepG2.

For the compound `O=C(Nc1ccccc1)Nc1cccc(-c2cccc(-c3nc4cc(F)ccc4[nH]3)c2)c1`, the Inhibition with Plasmodium falciparum [1] came out at 99%; with Plasmodium falciparum [2], 41%; in the assay with HepG2, 38%.

For `CCc1ccc(C2CCN(CCCCNC(=O)c3ccc(NC(=O)c4ccc(Cl)cc4)cc3)CC2)c(OC(C)=O)c1`, the Inhibition was determined as 91% in the assay on Plasmodium falciparum [1], 100% with Plasmodium falciparum [2] and 48% with HepG2.

As for `COc1ccc(C(=O)C2CC2CN(C)CC(O)c2cc(C)c(OC)cc2C)cc1.O=C(O)C(F)(F)F` (stereo not given), the Inhibition is recorded as 90% with Plasmodium falciparum [1], 77% in the assay on Plasmodium falciparum [2] and 8% with HepG2.

As to `O=C(Nc1cc(=O)[nH]c2nc(-c3ccccc3)nn12)C1CCCCC1`, the Inhibition was 86% in the assay on Plasmodium falciparum [1], 89% with Plasmodium falciparum [2] and 0% in the assay on HepG2.

Consider `O=C(Nc1ccc(-c2csc(-c3nc4ccccc4[nH]3)c2)cc1)Nc1ccsc1`, for which the Inhibition with Plasmodium falciparum [1] is listed as 100%; in the assay on Plasmodium falciparum [2], 17%; with HepG2, 50%.

In the case of `Cc1sc(CNCCCNc2cc(=O)c3ccccc3[nH]2)cc1Br`, the Inhibition was 100% in the assay on Plasmodium falciparum [1], 83% in the assay with Plasmodium falciparum [2] and 12% in the assay with HepG2.

As for `Cc1c(CCC#N)c(NCc2ccccc2)n2c(nc3ccccc32)c1C#N`, the Inhibition amounted to 100% in the assay on Plasmodium falciparum [1], 99% in the assay with Plasmodium falciparum [2] and 16% with HepG2.

Consider `CN1CCCc2ccc(NC(=O)Nc3ccc(-c4ccccc4)cc3)cc2C1`, for which the Inhibition in the assay on Plasmodium falciparum [1] is listed as 97%; in the assay on Plasmodium falciparum [2] it was 47%; in the assay on HepG2, 23%.

Regarding `CN(C)CCNCc1ncsc1-c1ccc2c(Nc3ccc(F)cc3Cl)ccnc2c1`, the Inhibition in the assay on Plasmodium falciparum [1] came to 100%; in the assay with Plasmodium falciparum [2], 95%; with HepG2 it was 0%.

As to `CCC1N=C(N)N=C(N)N1OCc1ccc(Cl)c(Cl)c1` (stereo not given), the Inhibition in the assay with Plasmodium falciparum [1] was 93%; in the assay on Plasmodium falciparum [2] it was 90%; in the assay on HepG2, 54%.

For the compound `CSc1cccc(Nc2nc3ccc(S(=O)(=O)NC(C)C(C)C)cc3n2[C@H](C)C(C)(C)C)c1` (stereo not given in full), the Inhibition with Plasmodium falciparum [1] stood at 97%; in the assay on Plasmodium falciparum [2], 98%; in the assay with HepG2, 0%.

Take `CC1CCN(CC[C@H]2CCCN2S(=O)(=O)c2cccc(NC(=O)c3ccc(-c4ccc(Cl)cc4)o3)c2)CC1`: the values for the Inhibition in the assay on Plasmodium falciparum [1], in the assay on Plasmodium falciparum [2] and with HepG2 were 100%, 65% and 45%, respectively.

For the compound `COc1ccc(-c2ccc(CNC(=O)c3cccc(C#N)c3)c(F)c2)cc1CN1CCCN(C)CC1.O=C(O)C(F)(F)F`, the Inhibition was determined as 99% in the assay with Plasmodium falciparum [1], 30% in the assay on Plasmodium falciparum [2] and 8% in the assay on HepG2.

As for `O=C(O)C(F)(F)F.c1ccc(CN2CCC(NCc3ccccc3-c3cccc(CNCc4ccc5c(c4)OCO5)c3)CC2)cc1`, the Inhibition worked out at 100% in the assay with Plasmodium falciparum [1], 69% in the assay with Plasmodium falciparum [2] and 37% with HepG2.

As for `CCC(C(=O)Nc1ccccc1)n1nc(-c2ccc(C)c(S(=O)(=O)N3CCCCC3)c2)ccc1=O` (stereo not given), the Inhibition in the assay with Plasmodium falciparum [1] worked out at 85%; in the assay with Plasmodium falciparum [2] it was 67%; with HepG2, 0%.

As for `CCOc1ccc2[nH]c(-c3ccccc3)cc(=NN=Cc3ccncc3)c2c1`, the Inhibition in the assay with Plasmodium falciparum [1] turned out to be 100%; in the assay with Plasmodium falciparum [2], 100%; in the assay on HepG2 it was 19%.

As for `Cc1ccc(Nc2nc(C)cc(Nc3cccc(NS(C)(=O)=O)c3)n2)cc1`, the Inhibition in the assay with Plasmodium falciparum [1] was 96%; in the assay on Plasmodium falciparum [2], 8%; with HepG2, 0%.
